Results from the supplement of paper PMC10849652.
About 7,900 targets were measured; listed, in parts, are those with a hit and a random draw of the rest. About 0.6% of all pairs of compound and target were hits.

compound: c1cn2cc(-c3ccc4cn[nH]c4c3)nc(Nc3ccc(N4CCOCC4)cc3)c2n1 [entospletinib]; test: log2 fold change, soluble protein after heating vs DMSO (PISA); higher = thermal stabilisation; K562 cells, 10 uM, 30 min; active = over 0.2 and 3.5 SD of the protein, either way, in both replicates (recomputed)
How it was run: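 K562 cells at 2×10^6 cells/mL were exposed to 10 μM compound for 30 min, then aliquots were heated for 3 min across 48°C-58°C, pooled, and extracted in PBS containing 0.5% NP-40 at 4°C. The supernatant after 21,000xg for 90 min was taken as soluble protein and measured by TMTpro 16plex LC-MS/MS with channel sums equalised. Thermal stability is reported relative to control samples, with values from duplicates. Fold changes are given on a log2 scale.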

Sequence of UniProt Q9Y383 (Q9Y383 whole entry, looked up): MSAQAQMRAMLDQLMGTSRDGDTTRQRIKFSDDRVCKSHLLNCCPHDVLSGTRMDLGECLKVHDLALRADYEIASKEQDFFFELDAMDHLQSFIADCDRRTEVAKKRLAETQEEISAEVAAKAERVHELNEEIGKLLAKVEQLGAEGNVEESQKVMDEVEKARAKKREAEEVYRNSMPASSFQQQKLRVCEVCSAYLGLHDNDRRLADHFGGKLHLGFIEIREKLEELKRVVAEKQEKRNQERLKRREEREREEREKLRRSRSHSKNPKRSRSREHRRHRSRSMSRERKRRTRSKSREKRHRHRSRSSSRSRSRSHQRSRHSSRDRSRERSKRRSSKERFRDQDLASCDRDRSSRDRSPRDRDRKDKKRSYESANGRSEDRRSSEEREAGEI
Sequence of UniProt A4D2B0 (A4D2B0 whole entry, looked up): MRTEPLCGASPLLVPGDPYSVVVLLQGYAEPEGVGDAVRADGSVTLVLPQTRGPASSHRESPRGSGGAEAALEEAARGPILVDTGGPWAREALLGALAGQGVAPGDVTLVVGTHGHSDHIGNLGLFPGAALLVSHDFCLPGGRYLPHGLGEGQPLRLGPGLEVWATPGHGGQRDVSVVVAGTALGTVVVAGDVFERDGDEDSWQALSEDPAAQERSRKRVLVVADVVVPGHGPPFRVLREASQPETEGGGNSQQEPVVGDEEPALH
Sequence of UniProt P27816 (P27816 whole entry, looked up): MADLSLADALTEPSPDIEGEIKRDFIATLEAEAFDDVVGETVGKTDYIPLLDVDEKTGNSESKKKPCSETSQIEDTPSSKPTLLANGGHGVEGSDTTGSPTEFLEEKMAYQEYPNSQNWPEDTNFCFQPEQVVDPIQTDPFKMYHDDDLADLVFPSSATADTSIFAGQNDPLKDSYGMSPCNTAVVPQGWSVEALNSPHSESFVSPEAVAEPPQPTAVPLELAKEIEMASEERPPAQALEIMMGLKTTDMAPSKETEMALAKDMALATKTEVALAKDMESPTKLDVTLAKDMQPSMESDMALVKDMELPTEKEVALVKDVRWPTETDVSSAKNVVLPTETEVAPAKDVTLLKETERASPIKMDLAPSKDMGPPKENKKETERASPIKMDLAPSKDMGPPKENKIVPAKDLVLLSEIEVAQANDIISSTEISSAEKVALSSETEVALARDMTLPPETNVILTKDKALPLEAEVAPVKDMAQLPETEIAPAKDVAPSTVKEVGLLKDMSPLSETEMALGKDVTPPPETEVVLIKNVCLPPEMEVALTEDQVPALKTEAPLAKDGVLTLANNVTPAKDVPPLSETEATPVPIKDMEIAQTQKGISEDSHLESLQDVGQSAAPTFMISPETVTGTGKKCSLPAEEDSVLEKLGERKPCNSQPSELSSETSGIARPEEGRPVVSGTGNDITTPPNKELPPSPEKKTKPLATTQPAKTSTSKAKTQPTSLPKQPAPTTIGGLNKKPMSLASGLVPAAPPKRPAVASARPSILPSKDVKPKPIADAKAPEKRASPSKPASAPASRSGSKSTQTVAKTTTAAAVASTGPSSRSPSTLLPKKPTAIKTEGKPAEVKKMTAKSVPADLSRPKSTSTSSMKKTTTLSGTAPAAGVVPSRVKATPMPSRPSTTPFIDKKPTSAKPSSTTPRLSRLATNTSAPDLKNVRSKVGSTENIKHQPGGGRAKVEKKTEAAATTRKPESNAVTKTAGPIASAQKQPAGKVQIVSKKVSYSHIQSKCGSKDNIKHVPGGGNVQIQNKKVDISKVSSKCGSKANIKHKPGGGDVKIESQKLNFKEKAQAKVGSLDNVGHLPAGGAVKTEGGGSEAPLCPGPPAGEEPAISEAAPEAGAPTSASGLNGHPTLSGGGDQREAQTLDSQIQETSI
Sequence of UniProt Q8WWC4 (Q8WWC4 whole entry, looked up): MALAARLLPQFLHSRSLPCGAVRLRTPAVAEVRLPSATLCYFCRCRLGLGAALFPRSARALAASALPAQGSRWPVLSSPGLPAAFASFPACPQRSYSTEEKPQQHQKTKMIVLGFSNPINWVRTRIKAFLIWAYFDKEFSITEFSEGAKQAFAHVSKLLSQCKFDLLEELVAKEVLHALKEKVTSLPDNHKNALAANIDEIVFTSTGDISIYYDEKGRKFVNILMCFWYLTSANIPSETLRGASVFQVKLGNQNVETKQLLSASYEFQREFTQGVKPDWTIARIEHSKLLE
Sequence of UniProt P48449 (P48449 whole entry, looked up): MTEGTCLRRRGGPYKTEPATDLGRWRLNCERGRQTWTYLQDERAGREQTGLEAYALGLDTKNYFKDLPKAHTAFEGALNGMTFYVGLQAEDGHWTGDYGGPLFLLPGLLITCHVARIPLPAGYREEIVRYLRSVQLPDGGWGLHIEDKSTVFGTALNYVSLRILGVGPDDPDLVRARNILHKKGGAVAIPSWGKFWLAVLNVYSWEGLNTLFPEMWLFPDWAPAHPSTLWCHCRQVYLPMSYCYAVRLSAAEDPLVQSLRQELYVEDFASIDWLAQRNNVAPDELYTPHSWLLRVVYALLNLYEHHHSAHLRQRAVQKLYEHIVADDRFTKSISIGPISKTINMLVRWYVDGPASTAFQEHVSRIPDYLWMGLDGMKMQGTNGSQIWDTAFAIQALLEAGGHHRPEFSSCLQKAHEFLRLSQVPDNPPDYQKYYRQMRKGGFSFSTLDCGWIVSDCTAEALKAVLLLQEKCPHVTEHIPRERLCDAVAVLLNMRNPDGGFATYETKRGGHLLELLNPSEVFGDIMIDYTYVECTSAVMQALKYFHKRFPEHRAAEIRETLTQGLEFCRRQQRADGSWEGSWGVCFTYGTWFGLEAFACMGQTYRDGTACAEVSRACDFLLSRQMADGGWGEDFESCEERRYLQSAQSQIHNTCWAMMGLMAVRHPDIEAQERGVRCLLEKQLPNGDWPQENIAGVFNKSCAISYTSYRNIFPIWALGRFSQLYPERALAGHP
Sequence of UniProt Q96EK5 (Q96EK5 whole entry, looked up): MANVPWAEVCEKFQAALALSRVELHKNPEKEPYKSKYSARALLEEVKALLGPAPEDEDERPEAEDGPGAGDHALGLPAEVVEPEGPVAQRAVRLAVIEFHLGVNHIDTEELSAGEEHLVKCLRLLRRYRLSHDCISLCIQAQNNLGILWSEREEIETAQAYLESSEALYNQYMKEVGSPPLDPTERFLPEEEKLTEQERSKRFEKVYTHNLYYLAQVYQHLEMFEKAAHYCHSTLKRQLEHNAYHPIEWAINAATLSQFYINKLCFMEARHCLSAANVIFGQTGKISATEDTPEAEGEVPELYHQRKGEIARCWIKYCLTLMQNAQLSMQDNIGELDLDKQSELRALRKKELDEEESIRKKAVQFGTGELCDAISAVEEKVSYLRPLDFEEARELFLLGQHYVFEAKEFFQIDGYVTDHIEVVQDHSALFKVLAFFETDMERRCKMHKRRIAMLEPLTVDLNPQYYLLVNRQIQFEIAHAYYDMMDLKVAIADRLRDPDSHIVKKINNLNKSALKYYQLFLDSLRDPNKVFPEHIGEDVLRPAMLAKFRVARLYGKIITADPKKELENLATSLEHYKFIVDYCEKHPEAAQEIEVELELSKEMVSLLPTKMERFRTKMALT
Sequence of UniProt Q16891 (Q16891 whole entry, looked up): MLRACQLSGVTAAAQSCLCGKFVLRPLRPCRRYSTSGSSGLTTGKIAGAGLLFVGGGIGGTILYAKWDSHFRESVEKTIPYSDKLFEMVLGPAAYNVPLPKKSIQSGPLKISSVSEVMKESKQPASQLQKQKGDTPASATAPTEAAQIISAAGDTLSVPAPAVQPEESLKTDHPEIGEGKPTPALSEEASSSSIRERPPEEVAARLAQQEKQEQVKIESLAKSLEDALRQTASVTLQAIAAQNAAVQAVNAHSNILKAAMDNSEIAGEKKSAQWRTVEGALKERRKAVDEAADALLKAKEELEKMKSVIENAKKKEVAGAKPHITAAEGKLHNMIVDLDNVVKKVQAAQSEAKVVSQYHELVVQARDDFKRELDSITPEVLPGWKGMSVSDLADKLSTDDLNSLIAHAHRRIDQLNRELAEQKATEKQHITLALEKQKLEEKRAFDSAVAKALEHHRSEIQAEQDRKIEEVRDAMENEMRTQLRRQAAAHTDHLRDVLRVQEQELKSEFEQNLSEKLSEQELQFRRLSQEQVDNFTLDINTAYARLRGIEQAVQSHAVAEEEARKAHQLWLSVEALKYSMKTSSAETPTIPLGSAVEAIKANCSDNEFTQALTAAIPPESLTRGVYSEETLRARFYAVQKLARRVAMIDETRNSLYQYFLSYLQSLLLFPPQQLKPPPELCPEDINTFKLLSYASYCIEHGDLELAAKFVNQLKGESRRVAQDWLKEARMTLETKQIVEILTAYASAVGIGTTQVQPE
Sequence of UniProt Q9UGP4 (Q9UGP4 whole entry, looked up): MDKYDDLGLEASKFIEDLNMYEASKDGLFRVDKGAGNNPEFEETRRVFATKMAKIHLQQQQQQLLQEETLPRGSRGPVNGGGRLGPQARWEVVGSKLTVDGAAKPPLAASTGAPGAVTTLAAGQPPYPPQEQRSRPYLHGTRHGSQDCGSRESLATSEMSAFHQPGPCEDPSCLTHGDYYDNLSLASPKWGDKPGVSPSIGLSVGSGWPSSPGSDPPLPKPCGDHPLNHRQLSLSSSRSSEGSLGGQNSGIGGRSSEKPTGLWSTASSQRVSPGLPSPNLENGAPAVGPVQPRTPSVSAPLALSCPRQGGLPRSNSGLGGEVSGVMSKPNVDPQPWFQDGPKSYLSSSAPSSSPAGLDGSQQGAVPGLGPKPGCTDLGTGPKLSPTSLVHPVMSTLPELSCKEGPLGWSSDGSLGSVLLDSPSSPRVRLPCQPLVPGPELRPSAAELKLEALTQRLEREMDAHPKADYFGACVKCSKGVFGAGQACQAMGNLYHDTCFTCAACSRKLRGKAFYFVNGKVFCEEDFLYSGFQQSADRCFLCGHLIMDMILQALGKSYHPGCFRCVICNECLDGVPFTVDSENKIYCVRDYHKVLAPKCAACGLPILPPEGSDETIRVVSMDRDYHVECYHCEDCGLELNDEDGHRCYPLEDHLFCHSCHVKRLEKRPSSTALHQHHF

log2 fold change, inactive:
LUC7L2 (UniProt Q9Y383) 0
MAIP1 (UniProt Q8WWC4) -0.003
LIMD1 (UniProt Q9UGP4) -0.025
KIFBP (UniProt Q96EK5) -0.098
MBLAC1 (UniProt A4D2B0) 0.083
LSS (UniProt P48449) 0.004
IPO9 (UniProt Q96P70) 0.037
MAP4 isoform 5 (UniProt P27816) -0.07
LRFN1 (UniProt Q9P244) -0.031
IMMT isoform 2 (UniProt Q16891) -0.053
KIZ (UniProt Q2M2Z5) -0.105
